Bioassay records deposited in PubChem by National Center for Advancing Translational Sciences (NCATS).
G9a block = blocks human histone lysine methyltransferase G9a. Potency, µM (titrated, usually from 102 µM), for the others: top-dose activity, negative = inhibition, most hits filed as inhibitors. G9a H3K9 monomethylation, AlphaScreen, 2 h. 350,000 compounds, 8.8% hits; also: % is scaled to controls: 0 for no effect and ±100 for the full control effect; nearly all actives have a fitted effect of over 75% in size
Target sequence (Q96KQ7 913-1193 limits assumed): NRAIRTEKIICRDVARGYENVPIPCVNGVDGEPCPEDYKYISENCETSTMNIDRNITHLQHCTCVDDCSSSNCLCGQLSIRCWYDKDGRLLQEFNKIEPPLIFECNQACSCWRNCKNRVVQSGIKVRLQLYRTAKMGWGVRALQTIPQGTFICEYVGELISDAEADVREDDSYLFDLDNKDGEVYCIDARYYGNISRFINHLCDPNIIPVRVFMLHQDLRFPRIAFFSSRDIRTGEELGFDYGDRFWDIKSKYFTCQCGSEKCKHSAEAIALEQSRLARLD
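Using a bead-based AlphaScreen, monomethylated H3K9 product from 2 h room-temperature reactions (G9a 20 nM, peptide 500 nM, SAM 20 uM) was detected with 0.5 ug/mL rabbit anti-H3K9me1 antibody.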
HP1b binding inh = HP1-beta chromodomain-methylated histone interaction inhibition. P83916. AlphaScreen HP1-beta / biotin-H3K9me3 peptide binding. Potency, µM (series often up to 114 µM), without a hit: top-dose activity change, negative = inhibition, actives largely listed as inhibitors. 390,000 compounds, 0.56% hits. AID 540317; also: nearly all actives have a fitted effect of over 70% in size
Target sequence (P83916 whole entry, looked up): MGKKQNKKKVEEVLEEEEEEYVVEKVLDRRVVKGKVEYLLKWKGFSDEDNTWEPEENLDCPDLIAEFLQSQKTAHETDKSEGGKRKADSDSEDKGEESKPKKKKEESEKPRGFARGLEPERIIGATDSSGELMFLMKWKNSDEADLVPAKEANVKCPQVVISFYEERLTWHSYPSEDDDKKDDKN
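AlphaScreen: HP1-beta (50 nM) preformed 30 min with biotin-H3(1-18)K9me3 peptide (50 nM) in PBS pH 7.4, 0.01% Tween-20. Compound added for 30 min at RT, then streptavidin donor/nickel chelate acceptor beads (10 ug/mL) for 30 min.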
JMJD2A Tudor = blocks the human JMJD2A Tudor domain; 390,000 compounds, 4.4% hits; AID 504339; AlphaScreen JMJD2A-Tudor / H3K4me3 peptide binding; O75164; Potency, µM (highest dose often 114 µM), for inactives: at the highest dose activity change, negative = inhibition, usual class: inhibitors; also: % is scaled to controls: 0 for no effect and ±100 for the full control effect; nearly all actives have a fitted effect of over 50% in size
GLS inh = glutaminase GLS (human) inhibition. GLS enzymatic activity, qHTS titration. Potency, µM (series often up to 45.5 µM), inactives show top-dose activity change, negative = inhibition, most hits filed as inhibitors. 410,000 compounds, 0.21% hits. AID 624170; also: % is scaled to controls: 0 for no effect and ±100 for the full control effect
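Read-out is an Amplex red fluorescence increase coupled through glutamate oxidase and HRP, measured before and after 30 min room-temperature incubation. hKGA is in 45 mM KH2PO4 (pH 8.2) with 0.02% Tween-20; glutamine added as 1mM solution.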
BAZ2B inh = blocks human BAZ2B | AlphaScreen BAZ2B-H3K14Ac peptide displacement | 360,000 compounds, 4.4% hits | Q9UIF8 | Potency, µM (top dose mostly 114 µM), for inactives: at the top dose activity change, negative = inhibition, usual class: inhibitors | AID 504333; also: % is scaled to controls: 0 for no effect and ±100 for the full control effect; nearly all actives have a fitted effect of over 60% in size
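AlphaScreen luminescence quantifies BAZ2B engagement of H3K14Ac peptide; the protein and biotinylated peptide are both at 50 nM final, buffer PBS pH 7.4 with 0.01% Tween-20, all steps at room temperature.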
L3MBTL1 block = inhibitors of human L3MBTL1; Q9Y468; AlphaScreen L3MBTL1–H3K9me1 peptide binding; Potency, µM (doses to about 57.1 µM), for the others: at the highest dose activity, negative = inhibition, actives largely listed as inhibitors; 230,000 compounds, 0.66% hits; AID 485360; also: % is scaled to controls: 0 for no effect and ±100 for the full control effect; nearly all actives have a fitted effect of over 60% in size
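L3MBTL1 50 nM + b-AHA-H3(1-15)K9me1 75 nM, 30 min RT; compound added, 30 min RT; streptavidin donor/Ni-chelate acceptor beads 10 ug/mL each final, 30 min RT dark; AlphaScreen read.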
* marks the source's active call; other numbers are inactive results; ? = inconclusive; . = no result given; [ ] = dose if it differs, or a comment. Hits are enriched below; roughly 10% of the tested compounds scored in any of these assays. Calls follow the shape of the dose curve; as a rule, active = well fitted curve in the direction sought with a large enough effect; inconclusive = small, poorly fitted or top-dose-only effect, or another doubt; inactive = no such curve, though single readings can be large; an effect the other way counts as inactive or inconclusive. Potency is read from the fitted curve at half-maximal effect.

SMILES	G9a block	HP1b binding inh	JMJD2A Tudor	GLS inh	BAZ2B inh	L3MBTL1 block
CC(C)NCCCOc1ccc(Cl)cc1Br	.	?	32µM*	2%	?	0%
CCCC1O[C@@H]2C[C@H]3[C@@H]4CCC5=CC(=O)C=C[C@]5(C)C4[C@@H](O)C[C@]3(C)[C@]2(C(=O)CO)O1 (stereo not given in full)	23%[12.7 µM]	.	.	.	.	.
COc1ccc(CNC(=O)CSCc2ccc(C)cc2)c(OC)c1	-2%[59 µM]	58%	-3%	1%	6%	.
CCN1C(=O)[C@H]2[C@@H](c3ccc(Cl)cc3)N3C(=O)CN(CC4CC4)C(=O)[C@@]3(Cc3ccccc3)[C@H]2C1=O	71µM*	37%	1%	-2%	-25%	2%
COc1ccc(NC(=O)CSc2nnc(-c3ccco3)n2C)cc1	7%[12.7 µM]	22%	-17%	-11%	-15%	.
C[n+]1ccccc1/C=C/c1c(F)cccc1F	25µM*	15%	?	0%	8.9µM*	-1%
O=S(=O)(c1ccc(Cl)cc1)N1CCOCC1	.	25%	-4%	.	.	.
O=C(Nc1ccc(OCc2cc(=O)n3c4c(sc3n2)CCCC4)cc1)c1cccc(F)c1	-13%[59 µM]	24%	-12%	2%	-3%	.
O=c1[nH]c(=S)[nH]c2c1C(c1ccc(Br)cc1)c1c([nH]c(=S)[nH]c1=O)O2	1.6µM*	32µM*	?	?	22µM*	.
COc1ccccc1/C=N/NC(=Nc1ccc(C)cc1)c1nc2ccccc2s1	-10%[0.0925 µM]	.	.	.	-7%	-1%
CC(C)CN(C(=O)COC(=O)CNC(=O)c1ccccc1F)c1c(N)n(Cc2ccccc2)c(=O)[nH]c1=O	.	72%	-3%	-1%	.	.
NNc1nc(Nc2ccccc2)nc(N2CCCCC2)n1	-7%	19%	?	29%	79µM*	.
CC(C)C[C@H](NC(=O)c1nc[nH]c1C(=O)NCCCCCN)C(=O)OCc1ccccc1	.	13%	79µM*	2%	.	-2%
O=C(Cc1cccs1)NNC(=S)NC(=O)c1ccccc1	?	19%	50µM*	19%	10%	10%
COc1ccc(NS(=O)(=O)c2cccc3nonc23)c(OC)c1	40µM*	-13%	-25%	-3%	?	-24%
Cc1cc(C)n(CC(=O)N/N=C/c2cc([N+](=O)[O-])ccc2O)n1	-14%	32%	?	-5%	40µM*	?
C=CCNC(=O)CSc1nnc(-c2cccs2)o1	1%	16%	-11%	-7%	-23%	4%
COc1cccc(N2CCN(C(=S)Nc3ccc(C)cc3C)CC2)c1	0%	18%	5%	-11%	8%	-3%
Cc1ccc(/C=C/c2onc(C)c2S(=O)(=O)N2CCC(C(=O)Nc3cccc(C#N)c3)CC2)cc1	12%[59 µM]	14%[57 µM]	-16%	19%	1%	.
CCOc1cc(CNc2ccc3[nH]c(=O)[nH]c3c2)ccc1OCC(=O)NC(C)(C)C	5µM*	-11%	-31%	80%	-5%	0%
CCc1ccc(CN(Cc2ccco2)c2cnc(S(C)(=O)=O)nc2C(=O)Nc2ccccc2Cl)cc1	-28%[59 µM]	40%	-27%	-3%	?	.
Fc1cccc(-c2n[nH]c(=S)n2-c2ccccc2)c1	20%[0.501 µM]	-22%	7.9µM*	12%	-36%	2%[2.29 µM]
CN(C)CCCN1C(=O)C(O)=C(C(=O)c2cc3ccccc3o2)C1c1ccccc1 (stereo not given)	14µM*	56%	-24%[11.4 µM]	-7%	?	-4%
CC(C)=C1C(=O)NN(c2cccc(Cl)c2)C1=O	?	20%	-19%	?	-31%	-2%
Cc1ccc(CN(C(=O)COc2cccc([N+](=O)[O-])c2)c2ccccn2)o1	-2%[59 µM]	2%	?	-9%	?	.
Cc1ccc(NS(=O)(=O)c2ccc3c(c2)NC(=O)CC(=O)N3)cc1C	0%	33%	-18%	1%	-10%	-16%
